# Screening results: PubChem BioAssay, Broad Institute
# A selection: hits, their analogues and other compounds. The true share with any hit is near 4.1%.
# NSD2 inh: NSD2 (human) methyltransferase inhibition; NSD2 peptide methylation, AlphaScreen, 120 min; 0.54% of 310,000 active; inhibition, % at 12.5 µM; AID 743445; in the data active means inhibition above about 50%
# Target sequence (O96028 whole entry, looked up): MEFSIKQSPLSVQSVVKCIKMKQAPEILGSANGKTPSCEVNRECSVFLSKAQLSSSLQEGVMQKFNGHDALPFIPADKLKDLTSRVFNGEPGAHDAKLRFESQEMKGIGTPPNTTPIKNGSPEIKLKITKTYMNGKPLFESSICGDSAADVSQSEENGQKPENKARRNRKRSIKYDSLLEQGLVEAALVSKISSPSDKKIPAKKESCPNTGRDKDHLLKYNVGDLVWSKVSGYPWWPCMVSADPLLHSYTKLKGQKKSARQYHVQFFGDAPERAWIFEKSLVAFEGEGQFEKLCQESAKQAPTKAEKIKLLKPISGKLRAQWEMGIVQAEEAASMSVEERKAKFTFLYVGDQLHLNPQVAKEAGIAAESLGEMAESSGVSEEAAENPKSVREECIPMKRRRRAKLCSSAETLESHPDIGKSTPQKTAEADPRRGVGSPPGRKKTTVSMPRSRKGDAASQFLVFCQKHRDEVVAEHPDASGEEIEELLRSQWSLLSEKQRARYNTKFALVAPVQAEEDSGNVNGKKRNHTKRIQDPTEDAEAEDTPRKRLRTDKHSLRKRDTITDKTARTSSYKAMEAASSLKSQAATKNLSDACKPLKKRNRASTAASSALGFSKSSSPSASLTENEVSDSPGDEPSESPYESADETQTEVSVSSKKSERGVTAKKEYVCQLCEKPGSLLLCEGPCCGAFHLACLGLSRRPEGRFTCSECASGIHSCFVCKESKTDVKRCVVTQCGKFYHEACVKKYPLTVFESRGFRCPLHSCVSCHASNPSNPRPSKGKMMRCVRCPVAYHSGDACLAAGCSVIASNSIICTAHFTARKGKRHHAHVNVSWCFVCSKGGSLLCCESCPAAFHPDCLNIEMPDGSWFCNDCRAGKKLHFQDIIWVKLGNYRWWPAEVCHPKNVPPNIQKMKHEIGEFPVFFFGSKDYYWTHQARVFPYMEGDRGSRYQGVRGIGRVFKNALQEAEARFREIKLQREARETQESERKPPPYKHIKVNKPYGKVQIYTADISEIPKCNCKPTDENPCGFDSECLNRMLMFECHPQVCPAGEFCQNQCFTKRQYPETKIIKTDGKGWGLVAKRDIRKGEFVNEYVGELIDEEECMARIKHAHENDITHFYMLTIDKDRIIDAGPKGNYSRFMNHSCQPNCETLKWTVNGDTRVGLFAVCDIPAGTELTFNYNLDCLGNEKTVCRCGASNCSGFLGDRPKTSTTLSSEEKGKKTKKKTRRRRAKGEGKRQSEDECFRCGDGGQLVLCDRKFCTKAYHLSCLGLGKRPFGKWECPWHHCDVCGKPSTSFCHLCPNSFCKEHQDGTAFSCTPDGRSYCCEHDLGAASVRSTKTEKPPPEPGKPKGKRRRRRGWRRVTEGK
# PglD DTNB: PglD (C. jejuni) enzyme inhibition. 0.098% of 360,000 active. purified PglD enzyme, DTNB colorimetric CoA detection. AID 602405. inhibition, % at 12.5 µM; in the data active means inhibition above about 16%, passing the limit was not always enough; inconclusive means no clear call, values can overlap the other calls
# CFTR F508del cor: CFTR F508del correction in bronchial cells; CFBE cells, YFP halide quenching; stimulated with forskolin plus potentiator P3; % fluorescence drop versus neutral controls; activity (quench increase), % at 7.58 µM; 0.36% of 350,000 active; AID 720511;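 active means mean added fluorescence quench of at least 8% versus neutral control, with both replicates also reaching 8%; inconclusive means only one of the mean or replicate conditions met; inactive means mean below 8% and not both replicates reaching 8%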;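 further: cells transiently co-express mutant CFTR-F508del with the halide-sensitive YFP; corrector assay measuring rescue of mutant channel to the surface after 24 h compound exposure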
# Casp6 inh: caspase-6 (human) enzyme inhibition. 0.53% of 350,000 active. P55212. inhibition, % at 12.5 µM. purified caspase-6, Z-VEID-R110 cleavage fluorescence;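 active means mean inhibition across replicates at least about 35%, with every replicate also reaching that limit, limit read from the data; inconclusive means only one of the two criteria met; inactive means neither criterion met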;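 further: 0% = median of neutral control wells and 100% = no fluorescence left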
# ALR H2O2 inh: human ALR oxidase inhibition via reduced H2O2. P55789. purified ALR, DTT oxidation, H2O2 HRP-luminol luminescence. inhibition, % (no concentration beside the values). 3.8% of 290,000 active;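 active means mean replicate inhibition above about 79%, with every replicate also reaching it, limit read from the data; inconclusive means only one of the two criteria met; inactive means mean below limit and not every replicate reaching it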
# HIV Env fusion: HIV envelope-mediated fusion inhibition. HeLa-JRFL Env/CEM21 cell fusion, luciferase. inhibition, % at 12.3 µM. 1.1% of 360,000 active;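 active means mean replicate inhibition score of at least 50 and every replicate individually at or above 50; inconclusive means only one of the two criteria met; inactive means mean below 50 and not all replicates reaching 50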;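 further: 0% = plate neutral controls and 100% = maraviroc near 300 nM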
# * = called active by the depositor; i = inactive; ? = inconclusive; / = no result shown; [ ] = remark or other dose.
SMILES,NSD2 inh,PglD DTNB,CFTR F508del cor,Casp6 inh,ALR H2O2 inh,HIV Env fusion
C[C@H](CO)N1C[C@H](C)[C@H](CN(C)C(=O)Nc2ccc(F)cc2)Oc2ccc(NC(=O)CCC(F)(F)F)cc2C1=O,/,3.4,-3.5,1.7,/,/
O=[N+]([O-])c1ccccc1-c1ccc(C(=S)N2CCCCC2)o1,20.1,-1.8,-3.3,9.6,10.4,-53.6
O=S(=O)(NCC[C@H]1CC[C@H](NS(=O)(=O)c2ccccc2Cl)[C@H](CO)O1)c1ccc(Cl)cc1,/,-3.8,0.6,1.4,/,58.4*[16.7 µM]
O=C1Cc2ccccc2C(=O)N1Cc1cccc(Cl)c1,0.8,-2.5,-1.9,67.8*,1.5,-13.3
N=c1ccn(CC(=O)c2ccc(-c3ccccc3)cc2)cc1,13.8,/,5.1,2.6,0.5,68.7*
CN(C)c1ccc(N/C(=N\S(=O)(=O)c2cccs2)c2ccccc2)cc1,14.3,-2.1,-2.6,0.8,98.8*,-11.1
Cc1cccc(N=c2oc3cc(O)ccc3cc2C(N)=O)c1,9.5,-1.3,/,/,94.5*,-11.2
Cc1ccc(S(=O)(=O)N(C)C[C@H]2Oc3ccc(NS(=O)(=O)c4ccccc4)cc3CC(=O)N([C@H](C)CO)C[C@@H]2C)cc1,/,5.7,-2.6,1.2,/,-15.6[16.7 µM]
CSc1nc(-c2ccc(C)cc2)nc(C(Cl)Cl)n1,/,/,/,/,-5.2,/
COc1c(O[C@@H]2O[C@H](CO)[C@@H](O)[C@H](O)[C@H]2O)cc2c(c1OC)-c1ccc(SC)c(=O)cc1C(NC(C)=O)CC2 (stereo not given in full),/,-2.8,13.8*,3.2,/,-16.1
COc1ccc(C#Cc2ccc3c(c2)O[C@@H](CN(C)C(=O)Nc2cccc(OC)c2)[C@@H](C)CN([C@H](C)CO)S3(=O)=O)cc1,/,-0.8,3.0,-2.4,/,14.9[16.7 µM]
CC1=NN(c2ccccc2)C(=O)C1C(=S)SC1CC(=O)NC1=O (stereo not given),-1.9,-3.7,-4.0,/,/,-13.6
O=C(Nc1cc2c3c(c1)CC(=O)N3CCC2)c1ccc(Cl)cc1,-2.5,-2.0,1.3,1.2,-15.1,84.6*
Oc1c(N=Nc2ccc(F)cc2)ccc2ccccc12,4.1,3.1,-2.5,0.6,/,-199.9
CCCCN1CC(O)=C(c2nc(-c3ccc(Br)cc3)cs2)C1=N,-2.1,6.2,-2.5,0.5,-2.9,-9.3
CN(C)C(=O)c1cccc(-c2ccc([C@@H]3[C@H](CO)N4C(=O)CN(C(=O)C5CCCC5)C[C@@H]34)cc2)c1,/,/,-0.9,0.9,/,/
CC(C)N1CCN(Cc2ccncc2)CC1CCO (stereo not given),-0.4,/,0.4,-5.2,-4.3,3.0
CCOC(=O)CSc1nc2cc(OC)ccc2cc1C#N,3.8,7.6,/,/,/,i
Cc1ccccc1S(=O)(=O)N1CC(=O)N2[C@H](C1)[C@@H](c1ccc(C#CC3CC3)cc1)[C@@H]2CO,/,/,4.4,-0.2,/,/
CNC[C@H]1Oc2c(NS(=O)(=O)c3ccc(C)cc3)cccc2C(=O)N([C@H](C)CO)C[C@@H]1C,/,-4.6,-0.5,1.3,/,/
O=c1nc2ccc(Cl)cn2c2ccc(S(=O)(=O)N3CCCCC3)cc12,-1.4,1.1,0.4,91.6*,6.8,-7.4
Nc1cc(N)cc(C(=O)c2ccccc2)c1,44.5,-0.9,0.7,36.4*,/,-2.0
CN1CCN(/N=C/c2ccc(N(C)c3ccccc3)cc2)CC1,0.4,/,0.6,1.9,99.1*,5.0
C=CCOC(=O)C1=C(C)NC(SCC(=O)Nc2nccs2)=C(C#N)C1c1ccc(Cl)cc1 (stereo not given),-2.0,1.1,/,-1.3,15.5,103.0*
Cc1ccc2nccc(C(=O)N3CCCC(Nc4ccc(F)cc4)C3)c2c1 (stereo not given),0.3,1.9,-4.3,0.0,98.4*,2.1
SMILES,NSD2 inh,PglD DTNB,CFTR F508del cor,Casp6 inh,ALR H2O2 inh,HIV Env fusion
COc1cccc(/C=N/Nc2nccnc2Cl)c1O,0.4,/,3.2,-2.7,/,-26.7
CC(C)CC#Cc1ccc2c(c1)O[C@@H](CN(C)Cc1cccnc1)[C@@H](C)CN([C@@H](C)CO)S2(=O)=O,/,-1.8,3.1,3.2,/,16.4[16.7 µM]
COc1cc(OC)c(OC)cc1CN1CCSCC1,-1.6,-2.6,-0.6,35.7*,-8.6,-2.6
Cc1ccc(-c2nc(CS(=O)CC(=O)NCCCN3CCN(Cc4ccccc4)CC3)c(C)o2)cc1 (stereo not given),6.8,5.1,4.1,-24.8,98.8*,5.2
O=C(Nc1ccc(F)cc1)N1CC(=O)N2[C@H](CO)[C@H](c3ccc(-c4ccccc4)cc3)[C@H]2C1,/,/,1.6,/,/,/
CCOc1cc(/C=C2\C(=O)N(c3ccc(C(N)=O)cc3)N=C2C)ccc1OC(=O)c1cccs1,/,0.0,/,/,1.8,/
CC(=O)C1=C(C)NC(SCc2ccc(C#N)cc2)=C(C#N)C1c1ccco1 (stereo not given),-1.0,/,/,-1.7,32.8,25.8
O=C(O)CSc1c(-c2cccs2)[nH]c2ccccc12,-2.9,-2.3,6.3,7.9,99.0*,-12.0
CCNC(=O)C[C@H]1CC[C@H]2[C@@H](COc3ccc(NC(=O)Nc4ccc(Cl)cc4)cc3C(=O)N2C)O1,/,1.5,-0.5,1.1,/,8.2[16.7 µM]
O=C(O[C@@H]1OC2COC(=O)c3cc(O)c(O)c(O)c3-c3c(cc(O)c(O)c3O)C(=O)O[C@@H]([C@H]1O)[C@@H]2O)c1cc(O)c(O)c(O)c1,/,2.1,/,/,99.4*,/
O=C(CSc1nnc2n1CCCCC2)Nc1ccc(N2CCOCC2)cc1,2.6,3.5,-1.0,-0.6,85.8*,-13.7
COc1ccc(-c2nc(CSCC(=O)N3CCN(C(=O)c4ccco4)CC3)c(C)o2)cc1OC,/,-0.5,-0.8,-0.5,98.9*,-14.9
O=S(=O)(c1ccc(F)cc1)N1CCN(Cc2cc3c(cc2Br)OCCO3)CC1,-0.6,3.1,-0.3,-2.9,-2.2,/
CC(=O)Nc1ccc(S(=O)(=O)NNC(=O)COc2ccc(C)cc2)cc1,1.4,/,/,-3.0,-9.7,-2.6
O=C(O)/C=C/c1cn(Cc2ccccc2)nc1-c1cccnc1,-4.9,/,-0.2,-0.7,-2.7,-6.4
COc1ccc(C(=O)NCCc2c[nH]c3ccccc23)cc1S(=O)(=O)N1CCCCC1C (stereo not given),/,2.8,-1.8,-3.1,-0.7,8.0
Cc1ccc(NC(=O)c2ccc(-c3nn(C)c(=O)c4ccccc34)cc2)cc1,-1.4,-0.1,/,-0.5,-7.2,74.6*
O=C1CSC(c2cccnc2)N1c1cccc(Cl)c1 (stereo not given),-0.2,0.4,-5.0,-1.8,98.6*,11.5
O=C(N1CCOCC1)N1c2ccccc2Sc2ccccc21,0.1,1.4,/,/,98.8*,/
COc1ccc(-c2csc(NC(=S)NC(=O)c3ccco3)n2)cc1Br,-1.9,6.4,-0.9,-0.3,1.0,5.0
COc1cccc(-c2nc(CS(=O)(=O)CC(=O)NC3CCCCCC3)c(C)o2)c1,14.7,-2.1,-4.6,-7.4,98.4*,14.6
COc1ccc(CCN(C)C(=O)c2ccc(S(=O)(=O)Nc3ccccc3C)cc2)cc1OC,-1.6,/,1.1,-0.4,-6.7,-11.5
Cc1cc(C)nc(NNC(=O)c2ccccc2O)n1,/,/,-1.6,10.4,94.6*,-8.6
CC(=O)NS(=O)(=O)c1ccc(NC(=O)c2cc(-c3ccc(C)c(C)c3)nc3ccccc23)cc1,3.1,1.6,/,/,97.4*,/
CCCCN(C(=O)c1cc(S(=O)(=O)N2CCCCCC2)ccc1OC)c1ccccc1,-1.3,-5.4,-4.5,1.9,1.0,93.3*
CNC(=O)[C@H]1O[C@@H](n2cnc3c(NCc4cccc(I)c4)ncnc32)[C@H](O)[C@@H]1O,/,10.3,2.0,-4.1,81.7*,6.0
